Assay results published in paper PMC7862700, “An all-to-all approach to the identification of sequence-specific readers for epigenetic DNA modifications on cytosine”.

Columns and labels:
Assay in all cases: DAPPL (digital affinity profiling via proximity ligation, sequencing); 10 mM Tris-HCl pH 7.5, 50 mM NaCl, 1 mM DTT, 4% glycerol, room temperature, 30 min; GST-TFs on glutathione beads, 16-mer random dsDNA library, 0.1% formaldehyde crosslink after washing; high values mean tight binding
[1] = target: T1, FEV (Homo sapiens, UniProt Q99581 1-238); conditions: protein: recombinant; tags: N-terminal GST; dsDNA, one strand shown
T1 sequence: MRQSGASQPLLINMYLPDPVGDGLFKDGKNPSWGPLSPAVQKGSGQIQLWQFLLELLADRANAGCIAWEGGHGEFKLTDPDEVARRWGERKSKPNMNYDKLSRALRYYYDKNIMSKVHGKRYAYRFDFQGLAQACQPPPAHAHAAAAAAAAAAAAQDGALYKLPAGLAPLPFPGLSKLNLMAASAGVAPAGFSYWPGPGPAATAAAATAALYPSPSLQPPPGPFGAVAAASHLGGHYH
Summary of the method: (§1)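 Beads coated with glutathione captured GST-fused human transcription factors that had been expressed in yeast, and the factors were then given DNA barcodes and pooled with a tag-only sample. The pools were incubated with 200 nmole of a random double-stranded 16-mer DNA library in Tris/NaCl/DTT/glycerol buffer for 30 min at room temperature, washed, crosslinked with 0.1% formaldehyde and proximity-ligated with BsaI/T4 ligase at 37 °C for 1 h. PCR amplification and Illumina NextSeq500 sequencing came last. Binding signal is each hexamer's read frequency for a factor divided by its frequency for the tag-only sample.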

[2] = target: ETV5 (Homo sapiens, UniProt P41161 1-510); conditions: protein: recombinant; tags: N-terminal GST; dsDNA, one strand shown
Summary of the method: as §1

[3] = target: HSF1 (Homo sapiens, UniProt Q00613 1-529); conditions: protein: recombinant; tags: N-terminal GST; chain copies: 3; dsDNA, one strand shown
Summary of the method: as §1

[4] = target: T2, SPIC (Homo sapiens, UniProt Q8N5J4 1-248); conditions: protein: recombinant; tags: N-terminal GST; dsDNA, one strand shown
T2 sequence: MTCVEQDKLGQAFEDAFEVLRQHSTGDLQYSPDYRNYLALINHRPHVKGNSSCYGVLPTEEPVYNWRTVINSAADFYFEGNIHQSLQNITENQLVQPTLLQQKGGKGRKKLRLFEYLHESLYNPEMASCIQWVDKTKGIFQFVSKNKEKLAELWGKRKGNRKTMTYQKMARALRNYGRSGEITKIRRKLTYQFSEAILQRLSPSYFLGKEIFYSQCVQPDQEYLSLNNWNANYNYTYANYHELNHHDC
Summary of the method: as §1

[5] = target: ELF4 (Homo sapiens, UniProt Q99607 1-663); conditions: protein: recombinant; tags: N-terminal GST; dsDNA, one strand shown
Summary of the method: as §1

[6] = target: T3, ELK4 (Homo sapiens, UniProt P28324-2 1-405); conditions: protein: recombinant; tags: N-terminal GST; dsDNA, one strand shown
T3 sequence: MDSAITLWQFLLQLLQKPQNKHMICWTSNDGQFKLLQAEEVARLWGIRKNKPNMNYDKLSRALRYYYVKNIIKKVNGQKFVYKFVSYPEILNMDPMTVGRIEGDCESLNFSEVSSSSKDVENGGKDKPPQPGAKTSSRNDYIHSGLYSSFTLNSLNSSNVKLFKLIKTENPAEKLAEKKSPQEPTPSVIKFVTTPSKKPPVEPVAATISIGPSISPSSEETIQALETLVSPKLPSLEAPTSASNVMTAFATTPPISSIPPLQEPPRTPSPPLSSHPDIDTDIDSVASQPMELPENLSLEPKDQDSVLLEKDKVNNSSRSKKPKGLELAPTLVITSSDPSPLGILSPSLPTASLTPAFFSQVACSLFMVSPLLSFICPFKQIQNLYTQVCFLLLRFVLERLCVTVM
Summary of the method: as §1

[7] = target: T4, ETV2 (Homo sapiens, UniProt O00321 1-342); conditions: protein: recombinant; tags: N-terminal GST; dsDNA, one strand shown
T4 sequence: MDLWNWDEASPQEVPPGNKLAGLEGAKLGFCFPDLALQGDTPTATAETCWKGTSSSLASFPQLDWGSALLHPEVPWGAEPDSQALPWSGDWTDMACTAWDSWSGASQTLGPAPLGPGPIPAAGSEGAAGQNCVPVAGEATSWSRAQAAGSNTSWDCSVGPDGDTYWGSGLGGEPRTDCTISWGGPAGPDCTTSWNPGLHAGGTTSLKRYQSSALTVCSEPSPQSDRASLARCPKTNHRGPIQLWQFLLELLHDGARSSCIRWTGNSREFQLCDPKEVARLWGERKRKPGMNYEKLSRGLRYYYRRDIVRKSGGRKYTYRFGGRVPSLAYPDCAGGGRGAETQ
Summary of the method: as §1

[8] = target: T5, ELF3 (Homo sapiens, UniProt P78545 1-371); conditions: protein: recombinant; tags: N-terminal GST; dsDNA, one strand shown
T5 sequence: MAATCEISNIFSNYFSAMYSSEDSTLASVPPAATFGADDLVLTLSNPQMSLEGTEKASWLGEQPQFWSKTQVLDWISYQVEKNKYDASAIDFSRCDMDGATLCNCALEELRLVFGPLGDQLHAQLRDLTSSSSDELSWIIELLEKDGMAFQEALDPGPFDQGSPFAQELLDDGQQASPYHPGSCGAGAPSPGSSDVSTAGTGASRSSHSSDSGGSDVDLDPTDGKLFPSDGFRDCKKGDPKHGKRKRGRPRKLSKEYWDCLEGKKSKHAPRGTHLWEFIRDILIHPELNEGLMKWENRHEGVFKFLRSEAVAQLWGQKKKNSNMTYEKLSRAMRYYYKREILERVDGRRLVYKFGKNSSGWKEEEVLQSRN
Summary of the method: as §1

[9] = target: CRX (Homo sapiens, UniProt O43186 1-299); conditions: protein: recombinant; tags: N-terminal GST; dsDNA, one strand shown
Summary of the method: as §1

[10] = target: ETV1 (Homo sapiens, UniProt P50549 1-477); conditions: protein: recombinant; tags: N-terminal GST; dsDNA, one strand shown
Summary of the method: as §1

[11] = target: T6, ERF (Homo sapiens, UniProt P50548 1-548); conditions: protein: recombinant; tags: N-terminal GST; dsDNA, one strand shown
T6 sequence: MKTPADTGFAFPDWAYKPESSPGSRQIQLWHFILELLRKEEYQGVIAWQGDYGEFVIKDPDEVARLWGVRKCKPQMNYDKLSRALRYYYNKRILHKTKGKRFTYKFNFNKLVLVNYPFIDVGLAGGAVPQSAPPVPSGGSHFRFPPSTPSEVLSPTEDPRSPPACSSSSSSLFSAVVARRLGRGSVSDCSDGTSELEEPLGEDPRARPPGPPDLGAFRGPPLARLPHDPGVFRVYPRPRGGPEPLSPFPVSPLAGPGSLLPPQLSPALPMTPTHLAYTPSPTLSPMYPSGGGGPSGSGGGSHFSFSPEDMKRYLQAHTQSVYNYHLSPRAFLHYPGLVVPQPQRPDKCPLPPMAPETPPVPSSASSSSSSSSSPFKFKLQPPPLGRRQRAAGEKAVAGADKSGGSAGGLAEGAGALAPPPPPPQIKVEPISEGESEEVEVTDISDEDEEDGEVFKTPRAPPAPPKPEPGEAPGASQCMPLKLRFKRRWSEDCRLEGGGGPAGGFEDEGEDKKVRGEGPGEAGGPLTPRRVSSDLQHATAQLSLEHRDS
Summary of the method: as §1

[12] = target: T7, ETV3L (Homo sapiens, UniProt Q6ZN32 1-361); conditions: protein: recombinant; tags: N-terminal GST; dsDNA, one strand shown
T7 sequence: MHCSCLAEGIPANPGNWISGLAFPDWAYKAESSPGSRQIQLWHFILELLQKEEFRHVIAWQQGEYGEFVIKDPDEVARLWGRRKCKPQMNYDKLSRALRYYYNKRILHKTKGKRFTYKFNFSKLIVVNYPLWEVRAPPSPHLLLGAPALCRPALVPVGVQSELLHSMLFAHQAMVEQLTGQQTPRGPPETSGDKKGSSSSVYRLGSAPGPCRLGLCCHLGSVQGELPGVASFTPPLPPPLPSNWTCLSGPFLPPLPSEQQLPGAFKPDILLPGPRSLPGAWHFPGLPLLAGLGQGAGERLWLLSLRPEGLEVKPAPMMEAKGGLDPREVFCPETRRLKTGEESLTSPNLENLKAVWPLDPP
Summary of the method: as §1

[13] = target: T8, ETS2 (Homo sapiens, UniProt P15036 1-469); conditions: protein: recombinant; tags: N-terminal GST; dsDNA, one strand shown
T8 sequence: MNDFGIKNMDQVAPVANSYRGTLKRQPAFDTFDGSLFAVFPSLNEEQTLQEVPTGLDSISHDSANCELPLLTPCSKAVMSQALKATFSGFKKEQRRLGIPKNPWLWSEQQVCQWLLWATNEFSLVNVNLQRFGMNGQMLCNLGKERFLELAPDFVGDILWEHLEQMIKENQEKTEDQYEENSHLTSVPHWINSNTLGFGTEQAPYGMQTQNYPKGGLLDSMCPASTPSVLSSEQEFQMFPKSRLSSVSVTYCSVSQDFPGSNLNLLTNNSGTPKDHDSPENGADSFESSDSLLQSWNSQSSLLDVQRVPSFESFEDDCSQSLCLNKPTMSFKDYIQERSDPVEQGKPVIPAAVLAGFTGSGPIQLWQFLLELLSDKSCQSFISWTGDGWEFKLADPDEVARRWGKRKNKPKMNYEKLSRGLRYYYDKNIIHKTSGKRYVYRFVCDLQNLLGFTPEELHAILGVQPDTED
Summary of the method: as §1

[14] = target: T9, SPDEF (Homo sapiens, UniProt O95238 1-335); conditions: protein: recombinant; tags: N-terminal GST; dsDNA, one strand shown
T9 sequence: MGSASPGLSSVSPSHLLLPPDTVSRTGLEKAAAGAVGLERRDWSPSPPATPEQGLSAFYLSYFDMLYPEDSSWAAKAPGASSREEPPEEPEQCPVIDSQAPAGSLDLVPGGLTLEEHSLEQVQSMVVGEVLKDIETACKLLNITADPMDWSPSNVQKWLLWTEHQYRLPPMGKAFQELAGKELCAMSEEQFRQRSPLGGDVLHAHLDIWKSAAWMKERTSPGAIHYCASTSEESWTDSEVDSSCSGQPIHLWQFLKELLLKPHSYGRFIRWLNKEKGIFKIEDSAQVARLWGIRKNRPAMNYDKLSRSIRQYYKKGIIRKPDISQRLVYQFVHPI
Summary of the method: as §1

[15] = target: T10, ETV7 (Homo sapiens, UniProt Q9Y603 1-341); conditions: protein: recombinant; tags: N-terminal GST; dsDNA, one strand shown
T10 sequence: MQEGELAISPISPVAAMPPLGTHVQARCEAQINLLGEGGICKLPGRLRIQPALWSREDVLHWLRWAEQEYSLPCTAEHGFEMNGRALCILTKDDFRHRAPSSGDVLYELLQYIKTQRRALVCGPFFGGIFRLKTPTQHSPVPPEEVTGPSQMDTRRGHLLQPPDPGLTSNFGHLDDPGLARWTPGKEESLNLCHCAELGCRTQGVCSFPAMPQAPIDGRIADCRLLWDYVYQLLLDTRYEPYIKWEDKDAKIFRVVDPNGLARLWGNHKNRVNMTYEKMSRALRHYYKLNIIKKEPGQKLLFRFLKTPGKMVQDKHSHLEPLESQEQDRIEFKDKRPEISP
Summary of the method: as §1

[16] = target: T11, ELF5 (Homo sapiens, UniProt Q9UKW6-2 1-255); conditions: protein: recombinant; tags: N-terminal GST; dsDNA, one strand shown
T11 sequence: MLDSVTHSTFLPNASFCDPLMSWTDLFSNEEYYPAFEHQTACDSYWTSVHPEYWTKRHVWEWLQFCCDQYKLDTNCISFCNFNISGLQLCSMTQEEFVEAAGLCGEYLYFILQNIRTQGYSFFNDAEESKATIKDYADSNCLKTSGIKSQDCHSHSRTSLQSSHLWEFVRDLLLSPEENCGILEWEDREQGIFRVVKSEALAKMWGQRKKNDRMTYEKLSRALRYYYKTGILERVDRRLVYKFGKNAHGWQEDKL
Summary of the method: as §1

[17] = target: T12, ETV3 (Homo sapiens, UniProt P41162-2 1-143); conditions: protein: recombinant; tags: N-terminal GST; dsDNA, one strand shown
T12 sequence: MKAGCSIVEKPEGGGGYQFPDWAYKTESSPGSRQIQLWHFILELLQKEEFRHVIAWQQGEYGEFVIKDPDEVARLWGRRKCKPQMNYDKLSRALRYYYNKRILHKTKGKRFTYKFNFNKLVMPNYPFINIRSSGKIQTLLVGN
Summary of the method: as §1

[18] = target: ETV6 (Homo sapiens, UniProt P41212 1-452); conditions: protein: recombinant; tags: N-terminal GST; dsDNA, one strand shown
Summary of the method: as §1

Chain of ELF4 (Q99607 whole entry): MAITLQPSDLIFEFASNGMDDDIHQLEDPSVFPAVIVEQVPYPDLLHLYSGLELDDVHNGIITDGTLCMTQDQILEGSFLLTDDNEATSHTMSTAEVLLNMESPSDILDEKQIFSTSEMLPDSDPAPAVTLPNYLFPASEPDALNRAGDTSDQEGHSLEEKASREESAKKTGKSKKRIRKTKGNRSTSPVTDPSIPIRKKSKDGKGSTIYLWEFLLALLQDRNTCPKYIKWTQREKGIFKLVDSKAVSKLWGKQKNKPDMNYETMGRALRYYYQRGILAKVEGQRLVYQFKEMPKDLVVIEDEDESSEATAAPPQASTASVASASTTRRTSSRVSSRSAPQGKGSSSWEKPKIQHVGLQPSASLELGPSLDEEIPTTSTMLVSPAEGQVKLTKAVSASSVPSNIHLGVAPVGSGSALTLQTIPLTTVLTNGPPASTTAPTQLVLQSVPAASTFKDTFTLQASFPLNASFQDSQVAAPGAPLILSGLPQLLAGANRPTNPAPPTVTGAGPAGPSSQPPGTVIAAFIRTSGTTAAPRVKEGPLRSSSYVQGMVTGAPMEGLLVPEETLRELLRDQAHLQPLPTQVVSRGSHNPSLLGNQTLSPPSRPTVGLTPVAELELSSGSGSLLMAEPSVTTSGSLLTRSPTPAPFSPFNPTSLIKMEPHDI
Chain of ETV1 (P50549 whole entry): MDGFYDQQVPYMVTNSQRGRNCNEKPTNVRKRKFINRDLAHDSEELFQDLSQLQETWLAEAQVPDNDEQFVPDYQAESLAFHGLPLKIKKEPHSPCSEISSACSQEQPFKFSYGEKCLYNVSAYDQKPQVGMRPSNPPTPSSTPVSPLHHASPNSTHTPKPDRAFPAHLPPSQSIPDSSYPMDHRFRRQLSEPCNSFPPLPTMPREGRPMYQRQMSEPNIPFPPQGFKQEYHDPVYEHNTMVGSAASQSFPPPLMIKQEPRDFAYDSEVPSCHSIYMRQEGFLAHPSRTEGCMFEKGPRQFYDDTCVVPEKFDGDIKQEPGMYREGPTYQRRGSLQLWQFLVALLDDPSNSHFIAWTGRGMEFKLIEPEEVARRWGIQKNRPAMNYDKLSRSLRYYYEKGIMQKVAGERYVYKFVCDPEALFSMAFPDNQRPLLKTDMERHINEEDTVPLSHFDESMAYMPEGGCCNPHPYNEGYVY
Chain of ETV5 (P41161 whole entry): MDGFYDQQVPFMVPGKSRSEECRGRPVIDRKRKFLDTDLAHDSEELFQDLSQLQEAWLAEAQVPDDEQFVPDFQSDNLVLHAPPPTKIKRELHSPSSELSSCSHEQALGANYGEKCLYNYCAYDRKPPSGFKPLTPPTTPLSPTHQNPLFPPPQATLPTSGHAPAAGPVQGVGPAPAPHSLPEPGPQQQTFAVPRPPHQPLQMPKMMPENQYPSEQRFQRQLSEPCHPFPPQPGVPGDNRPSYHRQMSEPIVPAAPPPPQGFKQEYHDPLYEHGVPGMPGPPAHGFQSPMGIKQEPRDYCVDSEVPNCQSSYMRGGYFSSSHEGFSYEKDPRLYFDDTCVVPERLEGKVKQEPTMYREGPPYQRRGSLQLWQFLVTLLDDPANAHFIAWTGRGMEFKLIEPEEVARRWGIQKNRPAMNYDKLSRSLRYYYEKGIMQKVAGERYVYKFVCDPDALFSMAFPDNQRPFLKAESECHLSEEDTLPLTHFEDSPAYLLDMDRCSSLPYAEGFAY
Chain of HSF1 (Q00613 whole entry): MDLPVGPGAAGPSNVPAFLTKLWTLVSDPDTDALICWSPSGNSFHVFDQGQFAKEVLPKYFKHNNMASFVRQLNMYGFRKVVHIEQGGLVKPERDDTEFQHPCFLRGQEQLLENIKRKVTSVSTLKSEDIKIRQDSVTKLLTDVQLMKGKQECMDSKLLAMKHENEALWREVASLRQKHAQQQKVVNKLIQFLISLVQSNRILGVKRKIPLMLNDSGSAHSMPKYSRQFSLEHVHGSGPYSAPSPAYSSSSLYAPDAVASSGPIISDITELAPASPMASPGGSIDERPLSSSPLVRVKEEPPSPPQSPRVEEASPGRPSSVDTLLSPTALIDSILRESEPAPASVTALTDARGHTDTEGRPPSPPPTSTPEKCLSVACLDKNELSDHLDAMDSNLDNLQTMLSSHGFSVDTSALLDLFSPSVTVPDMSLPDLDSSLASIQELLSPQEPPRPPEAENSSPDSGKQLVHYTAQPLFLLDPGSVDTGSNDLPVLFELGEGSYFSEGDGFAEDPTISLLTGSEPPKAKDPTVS
Chain of CRX (O43186 whole entry): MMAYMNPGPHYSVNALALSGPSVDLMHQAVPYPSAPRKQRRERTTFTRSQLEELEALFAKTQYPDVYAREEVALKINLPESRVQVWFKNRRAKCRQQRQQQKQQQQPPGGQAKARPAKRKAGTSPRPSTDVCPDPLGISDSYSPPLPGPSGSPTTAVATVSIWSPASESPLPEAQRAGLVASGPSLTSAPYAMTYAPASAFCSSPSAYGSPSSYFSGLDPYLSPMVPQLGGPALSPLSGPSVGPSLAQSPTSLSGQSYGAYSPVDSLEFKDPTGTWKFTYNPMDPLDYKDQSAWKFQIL
Chain of ETV6 (P41212 whole entry): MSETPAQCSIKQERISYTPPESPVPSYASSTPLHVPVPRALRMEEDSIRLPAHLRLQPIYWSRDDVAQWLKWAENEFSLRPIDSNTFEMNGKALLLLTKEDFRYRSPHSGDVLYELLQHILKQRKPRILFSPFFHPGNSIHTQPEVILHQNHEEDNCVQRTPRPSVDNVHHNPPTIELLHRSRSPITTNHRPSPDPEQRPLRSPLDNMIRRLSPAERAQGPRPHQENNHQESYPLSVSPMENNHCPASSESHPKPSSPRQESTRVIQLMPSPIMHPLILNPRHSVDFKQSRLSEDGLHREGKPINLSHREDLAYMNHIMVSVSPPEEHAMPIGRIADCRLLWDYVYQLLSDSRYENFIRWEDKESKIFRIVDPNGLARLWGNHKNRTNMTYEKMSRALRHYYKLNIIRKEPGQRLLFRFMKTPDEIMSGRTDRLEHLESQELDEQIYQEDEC

ATGGGT
binding signal [1]: 1.28 fold enrichment (6-mer frequency, TF over GST control) | binding signal [2]: 1.5 fold enrichment (6-mer frequency, TF over GST control) | binding signal [3]: 1.08 fold enrichment (6-mer frequency, TF over GST control) | binding signal [4]: 1.36 fold enrichment (6-mer frequency, TF over GST control) | binding signal [5]: 1.35 fold enrichment (6-mer frequency, TF over GST control) | binding signal [6]: 1.33 fold enrichment (6-mer frequency, TF over GST control) | binding signal [7]: 1.36 fold enrichment (6-mer frequency, TF over GST control) | binding signal [8]: 1.31 fold enrichment (6-mer frequency, TF over GST control) | binding signal [9]: 1.11 fold enrichment (6-mer frequency, TF over GST control) | binding signal [10]: 1.21 fold enrichment (6-mer frequency, TF over GST control) | binding signal [11]: 1.36 fold enrichment (6-mer frequency, TF over GST control) | binding signal [12]: 1.27 fold enrichment (6-mer frequency, TF over GST control) | binding signal [13]: 1.37 fold enrichment (6-mer frequency, TF over GST control) | binding signal [14]: 1.42 fold enrichment (6-mer frequency, TF over GST control) | binding signal [15]: 1.41 fold enrichment (6-mer frequency, TF over GST control) | binding signal [16]: 1.34 fold enrichment (6-mer frequency, TF over GST control) | binding signal [17]: 1.3 fold enrichment (6-mer frequency, TF over GST control) | binding signal [18]: 1.33 fold enrichment (6-mer frequency, TF over GST control)
